Screening data (PubChem BioAssay)
The list is not random: actives were taken first. Their share in the collection is about 0.51%.
Vif-A3F inh: blocks the Vif interaction with APOBEC3F | Potency, µM (doses to about 46.1 µM) | actives 0.2% (n = 390,000) | HeLa A3F-eYFP + Vif (tagged APOBEC3F with the HIV-1 protein that degrades it), YFP fluorescence increase; further: nearly all actives have a fitted effect of over 65% in size
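Fluorescence increase (Ex 488/Em 500-530) after overnight compound treatment at 37 deg C flags inhibition of Vif-driven A3F-eYFP loss in stable HeLa A3F-eYFP/Vif cells seeded overnight beforehand.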
Epigenetic derep: epigenetic control regulation, reporter derepression; AID 1865; actives 0.2% (n = 280,000); murine LDR cells, GFP reporter derepression, 30 h; Potency, µM (doses to about 53.9 µM), usual class: activators; further: nearly all actives have a fitted effect of over 60% in size
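GFP-positive cell count by laser-scanning cytometry (objects 20–120 um) after 30 h, 37 C compound exposure of murine LDR cells; reporter is CMV-GFP integrated at a silenced locus, inducible by HDAC or DNMT inhibitors.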
PINK1 expr mod: modulators of PINK1 expression; PINK1 immunofluorescence, high-content cytometry, 24 h; actives 0.2% (n = 410,000); AID 624263; Potency, µM (doses to about 76.6 µM), usual class: activators; active means well fitted activation curve with a large enough effect; inconclusive means small, poorly fitted or top-dose-only effect; cell line not stated here; further: nearly all actives have a fitted effect of over 65% in size
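Cells are seeded, rested 12 hours, then given compound at five concentrations or DMSO for 24 hours. After fixation, blocking and antibody staining, PINK1 amount and mitochondrial localization are scored; CCCP serves as control.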
Vif-APOBEC3G blk: inhibitors of Vif-APOBEC3G interaction | actives 0.076% (n = 410,000) | Q9HC16 | HeLa A3G-eYFP + Vif (tagged APOBEC3G with the HIV-1 protein that degrades it), YFP fluorescence, overnight | Potency, µM (highest dose often 46.1 µM), actives largely listed as inhibitors | AID 602310; further: nearly all actives have a fitted effect of over 60% in size
Target sequence (Q9HC16 whole entry, looked up): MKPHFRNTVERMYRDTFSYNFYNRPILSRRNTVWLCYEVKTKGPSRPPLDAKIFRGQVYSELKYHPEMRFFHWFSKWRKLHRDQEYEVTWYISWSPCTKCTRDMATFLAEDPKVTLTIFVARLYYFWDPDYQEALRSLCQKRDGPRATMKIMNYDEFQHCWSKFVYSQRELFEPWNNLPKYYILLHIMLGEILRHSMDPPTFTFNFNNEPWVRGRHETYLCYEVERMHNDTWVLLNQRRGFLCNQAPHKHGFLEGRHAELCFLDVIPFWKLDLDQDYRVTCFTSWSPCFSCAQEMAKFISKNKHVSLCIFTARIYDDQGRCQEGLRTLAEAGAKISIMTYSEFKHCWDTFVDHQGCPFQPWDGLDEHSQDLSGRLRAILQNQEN
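Read-out is eYFP fluorescence (Ex 488/Em 500-530) from Vif-expressing HeLa A3G-eYFP cells; more signal means A3G escaped Vif-mediated degradation. Cells plated overnight, compound pinned in, incubated overnight at 37 deg C.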
Numbers stand for hits; . = inactive; ? = inconclusive; / = no result shown; [ ] = dose if it differs, or a comment. Unless noted, the call rests on the fitted dose curve; in most records, active means well fitted curve in the direction sought with a large enough effect; inconclusive means small, poorly fitted or top-dose-only effect, or another doubt; inactive means no such curve, though single readings can be large; an effect the other way counts as inactive or inconclusive.

SMILES | Vif-A3F inh | Epigenetic derep | PINK1 expr mod | Vif-APOBEC3G blk
Cc1oc(C(C)(C)C)cc1C(=O)Nc1ccc2c(c1)OCO2 | . | . | . | .
COc1cc(Cl)c(NC(=O)c2cc(S(=O)(=O)N3CCCCC3)c[nH]2)c(OC)c1 | . | . | . | .
CCOC(=O)/C=c1\s/c(=C\c2c(OC)ccc3ccccc23)c(=O)n1CC(=O)NCC1CCCO1 (stereo not drawn) | 25.1µM | ? | . | 10µM
Clc1ccc(-c2nnc(-c3ccccc3)c(-c3ccccc3)n2)cc1 | . | . | . | .
COc1cc(/C=C2\SC(=S)N(CC(=O)NC3=NCCS3)C2=O)cc(OC)c1OC | . | ? | 28.2µM | .
Cc1nn(C)c(Oc2ccccc2)c1CCNC(=O)CCl | . | . | . | .
c1ccc(N2CCN(c3nc4ccccc4n4nnnc34)CC2)cc1 | ? | . | . | .
CCc1ccc(Nc2n[n+](-c3ccccc3)c(-c3ccc(SC)cc3)s2)cc1 | . | / | 35µM | .
Oc1ccc(C=NNC(=S)Nc2ccc(F)cc2)c(O)c1 | 25.1µM | / | ? | ?
Cc1ccn2c(NC3CCCCC3)c(-c3cccc(SC4CCCCC4)c3)nc2c1 | . | / | 20µM | .
Cc1ccc(C(=O)N2CCC3(CC2)NCCc2[nH]cnc23)cc1 | . | / | . | .
Nc1nonc1C(=O)N/N=C/c1cc2c(cc1[N+](=O)[O-])OCO2 | . | / | 40µM | .
Cc1ccc(NS(=O)(=O)c2cc([N+](=O)[O-])ccc2N/N=C/c2sc(N3CCOCC3)nc2-c2ccccc2)c(C)c1 | . | 31.6µM | . | ?
O=S(=O)(N=C(NS(=O)(=O)c1ccc(Cl)cc1)c1ccccc1)c1ccc(Cl)cc1 | . | / | . | .
COc1ccc(NC(=O)Nc2c(C)noc2-c2ccccc2)cc1 | . | . | . | .
S=c1[nH]c2cc(Br)cnc2[nH]1 | . | . | . | .
COc1cc(NC(=S)NCCN2CCOCC2)cc(OC)c1OC | . | . | . | .
Cc1[nH]n(-c2ccccc2)c(=O)c1C=Nc1cccc(F)c1 | . | . | . | .
CCCN(CCC)S(=O)(=O)c1ccc(C(=O)OCCN2C(=O)c3cccc4c(N5CCOCC5)ccc(c34)C2=O)cc1 | . | 25µM | . | .
CC(=O)Nc1ccc(NC(=O)C/C(C)=N/NC(N)=S)cc1 | 7.94µM | . | . | .
CCCCNc1c(-c2ccc(OC)c(Sc3ccc(OC)cc3)c2)nc2cnccn12 | . | / | . | .
CN(C)S(=O)(=O)c1ccc(NCC2COc3ccccc3O2)c([N+](=O)[O-])c1 (stereo not drawn) | . | . | . | .
Cc1ccc(O)c(Sc2cc(C)ccc2O)c1 | . | . | . | .
O=C(Nc1ccccc1N1CCOCC1)c1ccc([N+](=O)[O-])o1 | . | / | . | .
Cc1cccc(-n2[nH]c(C)c(C=Nc3ccc4[nH]c(=O)[nH]c4c3)c2=O)c1 | ? | ? | 31.6µM | .
SMILES | Vif-A3F inh | Epigenetic derep | PINK1 expr mod | Vif-APOBEC3G blk
CCOc1ccc(CCN2C(=S)N([C@@H](Cc3ccc(O)cc3)CN3CCC[C@@H]3CN3C(=S)NC[C@@H]3Cc3ccccc3)C[C@@H]2Cc2ccc(O)cc2)cc1 | / | / | . | .
N#Cc1c(SCC(=O)Nc2ccc(Cl)cc2Cl)sc2c(O)cc(=O)[nH]c12 | . | / | 31.6µM | .
CNc1ncnc2sc(-c3ccccc3)cc12 | . | . | . | .
COc1ccc(Cl)cc1NC(=O)c1cccc([N+](=O)[O-])c1O | . | / | 22µM | .
CCC(CC)C(=O)Nc1nnc(SCC(=O)NC2CCCCC2)s1 | . | / | . | .
COC1=C/C(=C/c2c(N)n3c(nc2=O)sc2cc(S(C)(=O)=O)ccc23)C=CC1=O | ? | . | . | ?
Nc1nc(COC(=O)C2CC(=O)N(Cc3ccccc3Cl)C2)nc(Nc2ccccc2)n1 (stereo not drawn) | . | / | . | .
CC(NC(=O)c1c(O)nc2ccccn2c1=O)c1ccccc1 (stereo not drawn) | . | . | . | .
COc1ccc(Cl)cc1NC(=O)CSC1=Nc2ccccc2C2=NC(CC(=O)NC3CCCCC3)C(=O)N12 (stereo not drawn) | . | . | . | .
Cc1cc(/C=C2\SC(=S)N(Cc3ccco3)C2=O)c(C)n1-c1cccnc1 | 11µM | 22µM | ? | 5.6µM
CCN(CC)C(=O)Cn1c(C)c(/C=C/c2cc[n+](C)cc2)c2ccccc21 | ? | / | . | 7.9µM
Cc1cc(C(=O)Nn2c(C3CCCCC3)nc3ccccc3c2=O)ccc1[N+](=O)[O-] | . | . | 16µM | .
CN(C)c1ccc(/C=C/c2cccc3cc4ccccc4nc23)cc1 | / | / | . | ?
COc1ccc(NC(=O)c2cc(C(C)C)on2)cc1OC | . | . | . | .
O=C(N=c1ccn(-c2nc3ccccc3nc2NS(=O)(=O)c2ccccc2)cc1)c1ccccc1Cl | 7.1µM | / | . | .
CCC(Sc1nc(C)cc(C)n1)C(=O)NC1=NN=C(c2ccc(C)cc2)CS1 (stereo not drawn) | . | . | 14.1µM | .
COc1ccc2c3c([nH]c2c1)C1CC2C(CC(O)C(OC)C2C(=O)O)CN1CC3 (stereo not drawn) | . | . | . | .
COc1ccc(C)cc1N(CC(=O)N/N=C/c1ccc2c(c1)OCO2)S(C)(=O)=O | . | . | . | .
Cc1cc(C)c2nc(NCc3ccccc3O)sc2c1 | . | / | . | .
Cc1[nH]n(-c2ccccc2)c(=O)c1C=Nc1ccc2[nH]c(=O)[nH]c2c1 | . | ? | 35.5µM | .
O=C(Nc1c(Cl)cc([N+](=O)[O-])cc1Cl)c1cc(Cl)cc(Cl)c1O | / | / | 14.1µM | .
c1ccc2c(Nc3ccc4c(c3)OCCO4)c3c(nc2c1)CCCC3 | . | . | 39.8µM | .
CN(C)c1ccc(/C=C/c2cc[n+](C)c3ccc4ccccc4c23)cc1 | / | / | 4.5µM | .
COc1ccccc1N1N=C(c2ccc([N+](=O)[O-])cc2)CC1c1ccccc1 (stereo not drawn) | . | / | . | 2.5µM
Cc1ccccc1C(=O)NC1CCN(CC(=O)Nc2nccs2)CC1 | . | . | . | .
SMILES | Vif-A3F inh | Epigenetic derep | PINK1 expr mod | Vif-APOBEC3G blk
O=C(Cn1c(=O)n(-c2ccccc2)c(=O)c2ccc(C(=O)NCc3ccc4c(c3)OCO4)cc21)Nc1ccc(Br)cc1 | . | 15.8µM | . | .
O=C(NNC(=S)Nc1cccc(C(F)(F)F)c1)c1cccc(Cl)c1 | . | . | 16µM | .
CCOC(=O)c1c(CC(C)C)csc1/N=C/C1C(=O)CCCC1=O | 22µM | ? | ? | ?
CCCS(=O)(=O)NC(=O)C1(C)CCCN(C(=O)c2ccccc2OC)C1 (stereo not drawn) | / | / | . | .
CC(C)CO/N=C1/C[C@@H](O)[C@@H](O)[C@@H]2[C@@H]3C(=O)N(Cc4ccccc4)C(=O)[C@H]3CC[C@@H]12 | / | .[10.1 µM] | / | /
C=C(/C=C/c1ccc(N(C)C)cc1)c1nc2ccccc2s1 | / | / | 10µM | 11µM
COc1cccc(-c2cc(C(=O)Nc3cc(OC)c(OC)c(OC)c3)no2)c1 | . | . | 11.2µM | .
O=[N+]([O-])c1cc(C(F)(F)F)ccc1NCCc1c[nH]c2ccccc12 | . | ? | . | .
CCN(CC)c1ccc(/C=C2/SC(=O)N(C(C)C)C2=O)o1 | ? | 11.2µM | . | ?
CC(C)(C)c1ccc(C(=O)CSc2nc3ccccc3c(=O)[nH]2)cc1 | . | . | . | .
O=C(N=c1ccn(-c2nc3ccccc3nc2NS(=O)(=O)c2ccc(Cl)cc2)cc1)c1cccs1 | 7.9µM | ? | ? | .
CCCN1C(=O)/C(=C/c2ccc(N3CCCC3)c(C)c2)NC1=S | ? | 1µM | . | ?
